HCV inhibitor = qHTS Assay for Inhibitors of Hepatitis C Virus (HCV) | Huh7.5.1 HCVcc-Cre infection, luciferase reporter, 44 h | hit rate 3.4% among 340,000 | Potency, µM (series often up to 41.8 µM), without a hit: at the top dose activity change, negative = inhibition, hits mostly inhibitors
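Cells (1,000/well) were plated 4 h before compound, then infected with HCVcc-Cre virus (~0.5 moi). After 44 h further culture, infection was read as luciferase luminescence following a 15 min substrate incubation at room temperature.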
Sm TGR block = qHTS Assay for the Inhibitors of Schistosoma Mansoni Peroxiredoxins; purified TGR, DTNB reduction, TNB absorbance 405 nm; Potency, µM (highest dose often 114 µM), without a hit: top-dose activity change, negative = inhibition, hits mostly inhibitors; hit rate 3% among 360,000; AID 485364, 2010; also: nearly all actives have a fitted effect of over 60% in size
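TGR 20 nM + NADPH 100 uM (dispensed conc.), cpd preinc 15 min RT; start with NADPH (500 uM addition) then DTNB (15 mM addition). Kinetic TNB absorbance, 405 nm filter. Four-parameter Hill fit across titration.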
RE007 growth inh = qHTS Assay for Inhibitors of the HIV-1 protein Vpr. Potency, µM (series often up to 92.2 µM), for the others: top-dose activity change, negative = less growth, hits mostly inhibitors. S. pombe RE007 Vpr strain, BacTiter-Glo ATP luminescence, 24 h. hit rate 0.21% among 360,000. AID 651644, 2012; active = well fitted falling curve with a large enough effect; inconclusive = small, poorly fitted or top-dose-only effect; inactive = no such curve, though single readings can be large or run the other way; also: nearly all actives have a fitted effect of over 50% in size
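Fission yeast strain RE007, carrying one chromosomally integrated HIV-1 vpr copy, was seeded at OD 0.01 in PMG+AL medium with 23 nL pinned compound. After 24 h at 30 °C and 99% humidity, viability was read by BacTiter-Glo luminescence.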
FMDV inh = High Throughput Screening for Foot and Mouth Disease Virus Antivirals; hit rate 1.2% among 410,000; Potency, µM (top dose mostly 57.9 µM), inactives show at the top dose activity change, negative = inhibition, actives largely listed as inhibitors; FMDV antiviral cell-based qHTS; calls by dose curve; tested in HEK293T cells; also: read-out not given here; nearly all actives have a fitted effect of over 45% in size
MARV entry inh = qHTS for inhibitors of binding or entry into cells for Marburg Virus | Marburg virus pseudotyped entry inhibition, cell reporter | Potency, µM (doses to about 37.8 µM), inactives show at the top dose activity change, negative = inhibition, actives largely listed as inhibitors | hit rate 1.8% among 300,000 | AID 540276, 2011; calls by dose curve; tested in HEK293 cells
Lassa entry inh = qHTS for Inhibitors of binding or entry into cells for Lassa Virus | Lassa virus pseudotype entry inhibition, cell reporter | Potency, µM (series often up to 37.9 µM), without a hit: at the highest dose activity change, negative = inhibition, usual class: inhibitors | hit rate 1.2% among 300,000 | AID 540256, 2011; calls by dose curve; tested in HEK293 cells; also: nearly all actives have a fitted effect of over 50% in size
An asterisk follows results filed as active; ! = a repeat was not active; [ ] = another dose, or the depositor's remark. Only some compounds are listed: those with a hit (about 7.2% of all), similar ones and a draw of the others. Unless noted, calls follow the shape of the dose curve; as a rule, active = well fitted curve in the direction sought with a large enough effect; inconclusive = small, poorly fitted or top-dose-only effect, or another doubt; inactive = no such curve, though single readings can be large; an effect the other way counts as inactive or inconclusive. % is scaled to controls: 0 for no effect and ±100 for the full control effect; potency is read from the fitted curve at half-maximal effect.

`CC1(c2ccc3noc(-c4ccccc4)c3c2)OCCO1` gave HCV inhibitor inconclusive, Sm TGR block -0.6%, RE007 growth inh 5.6%, FMDV inh 15.8µM*, MARV entry inh -14.7% and Lassa entry inh inconclusive.
Screening Cc1ccc(-c2csc(N(CCCN(C)C)C(=O)c3ccco3)n2)cc1 returned HCV inhibitor inconclusive, Sm TGR block inconclusive, RE007 growth inh -25.3%, FMDV inh 0.7%, MARV entry inh inconclusive and Lassa entry inh -10.4%.
Clc1ccc(OCc2nnc(SCCN3CCCCC3)n2Cc2ccco2)cc1 was read as HCV inhibitor inconclusive, Sm TGR block 25.1µM*, RE007 growth inh -11.3%, FMDV inh -10.9%, MARV entry inh 25.9µM*! and Lassa entry inh -21.4%.
Cc1ccccc1C(=O)Nc1ccc(OCc2cc(=O)n3ccccc3n2)cc1 was read as Sm TGR block 1.0%, FMDV inh 4.6% and Lassa entry inh inconclusive.
Screening COc1cc2c(cc1OC)C(COc1ccccc1OC)N(C(C)=O)CC2 (centres undefined) returned HCV inhibitor 27.6%, Sm TGR block -6.1%, RE007 growth inh 2.6% and FMDV inh 0.1%.
Cc1ccc(C)c(NC(=O)Cc2csc(-c3ccccc3)n2)c1 was read as HCV inhibitor 10.3%, Sm TGR block 0.6%, RE007 growth inh 3.2%, FMDV inh -19.5%, MARV entry inh inconclusive and Lassa entry inh -1.4%.
Screening COc1cccc(/C=C/c2nc3ccccc3c(=O)n2-c2ccc(C)c(C)c2)c1OC returned Sm TGR block 9.1%, FMDV inh inconclusive and Lassa entry inh inconclusive.
CCOC(=O)c1c(C)n(-c2ccccc2)c2ccc(OC(=O)COc3ccc(Cl)cc3)cc12 was read as Sm TGR block 7.0%, FMDV inh -24.9% and Lassa entry inh 11.5%[46.1 µM].
For Cc1ccc(-c2nc(C(=O)NCC3CCCO3)cc3c2[nH]c2ccccc23)cc1 (centres undefined) the results were HCV inhibitor inconclusive, Sm TGR block 0.3%, RE007 growth inh 0.3% and FMDV inh inconclusive.
O=C(CN1CCN(Cc2ccccc2Cl)CC1)N/N=C/C=C/c1ccco1 was read as HCV inhibitor 0.9%, Sm TGR block 20µM*, RE007 growth inh inconclusive, FMDV inh -16.9%, MARV entry inh -19.8%[46.1 µM] and Lassa entry inh 7.1%[46.1 µM].
Screening CC(C)CN1C(=O)NC(NC(=O)c2cccs2)(C(F)(F)F)C1=O (centres undefined) returned HCV inhibitor 15.7%, Sm TGR block 7.2%, RE007 growth inh -3.4%, FMDV inh -20.4%, MARV entry inh 0.1% and Lassa entry inh 8.9%.
Screening CCOc1c(S(=O)(=O)NC2CC(C)(C)NC(C)(C)C2)ccc(Cl)c1Cl returned HCV inhibitor inconclusive, Sm TGR block 15.4%, RE007 growth inh -22.3%, FMDV inh -2.1%, MARV entry inh 10µM* and Lassa entry inh -24.8%[46.1 µM].
Screening O=C1C(c2cc(=O)c3ccccc3[nH]2)=C(O)c2ccccc21 returned HCV inhibitor 8.1%, Sm TGR block 4.4%, RE007 growth inh -21.3%, FMDV inh -12.3%, MARV entry inh 5.62µM* and Lassa entry inh inconclusive.
For CN(C)c1ccc(/C=N/NC(=O)c2cc(-c3ccc4c(c3)OCO4)n[nH]2)cc1 the results were HCV inhibitor inconclusive, Sm TGR block -16.3%, RE007 growth inh 1.9%, FMDV inh -25.3%, MARV entry inh -2.0% and Lassa entry inh inconclusive.
`COc1ccc(Nc2ncnc3sc(-c4ccccc4)cc23)cc1` gave HCV inhibitor 10µM*, Sm TGR block 13.6%, RE007 growth inh -10.4%, FMDV inh -6.9%, MARV entry inh 14.9% and Lassa entry inh -4.1%.
Cc1ccccc1NC(=O)C1CC(=O)n2ncnc2N1 (centres undefined) was read as HCV inhibitor 15.6%, Sm TGR block 35.5µM*, RE007 growth inh -8.1% and FMDV inh -12.1%.
Screening N#Cc1cc(-c2ccccc2)nc(Oc2ccccc2)n1 returned HCV inhibitor 10µM*, Sm TGR block -10.9%, RE007 growth inh 9.1% and FMDV inh inconclusive.
Screening COc1ccc(O)c(CN2CCOc3c(cc(-c4cccc(OC)n4)cc3OC)C2)c1 returned FMDV inh -13.8%.
Screening CNC(=O)C(C#N)(Cc1cc(C(C)=O)ccc1OC)Cc1cc(C(C)=O)ccc1OC returned HCV inhibitor -6.2%, Sm TGR block 39.8µM*, RE007 growth inh -9.9%, FMDV inh -0.2% and MARV entry inh 12.4%[46.1 µM].
Screening CC(=O)N(Cc1ccc(F)cc1)C1=C(NCc2ccccc2)C(=O)c2ccccc2C1=O returned HCV inhibitor 5.01µM*, Sm TGR block -11.7%, RE007 growth inh 7.08µM*, FMDV inh 35.5µM*, MARV entry inh inconclusive and Lassa entry inh 6.31µM*.
`Cc1nc2ccc(NC(=S)NCc3ccccc3)cc2nc1C` gave HCV inhibitor inconclusive, Sm TGR block 39.8µM*, RE007 growth inh 30.1%, FMDV inh -2.5%, MARV entry inh 8.4%[46.1 µM] and Lassa entry inh -13.4%[46.1 µM].
Screening O=C(NC(=S)Nc1ccc(N2CCOCC2)cc1)c1cccs1 returned HCV inhibitor -17.9%, Sm TGR block 8.91µM*, RE007 growth inh -1.7% and FMDV inh 79.6%.
Screening Cc1oc(-c2ccccc2F)nc1CS(=O)CC(=O)NCc1ccccc1 (centres undefined) returned HCV inhibitor 1.0%, Sm TGR block -20.3%, RE007 growth inh -6.6%, FMDV inh 33.1%, MARV entry inh 26.5%[46.1 µM] and Lassa entry inh -19.7%[46.1 µM].
COc1ccccc1NC(=O)c1ccc(NC(=O)COC(=O)c2cncc(Br)c2)cc1 was read as HCV inhibitor -19.7%, RE007 growth inh 0.7% and FMDV inh -6.7%.
For Cc1sc2nc(C(C)C)nc(SCC(=O)N3CCN(C(=O)c4ccco4)CC3)c2c1C the results were HCV inhibitor 11.2µM*, Sm TGR block -27.6%, RE007 growth inh 5.0%, FMDV inh inconclusive, MARV entry inh 6.0% and Lassa entry inh -16.5%.
Screening C=CCn1c(C)cc(C(=O)CN2C(=O)NC3(CCCc4ccccc43)C2=O)c1C (centres undefined) returned HCV inhibitor 5.6%, Sm TGR block -22.8%, RE007 growth inh 10.3%, FMDV inh -10.7%, MARV entry inh 0.3% and Lassa entry inh inconclusive.
CC(=O)c1ccc(NC(=O)Nc2sc3nc4n(c(=O)c3c2C)CCC(C)CC4)cc1 (centres undefined) was read as Sm TGR block 0.2%, FMDV inh 11.0% and MARV entry inh -24.5%[46.1 µM].
